# Source: PubChem BioAssay (several laboratories)
# An excerpt weighted towards active compounds, which were near 2.8% of everything screened.
# B2AR ag = human beta-2 adrenergic receptor agonism by FAP; P07550; Am2.2-beta2AR cells, FAP receptor internalization, flow cytometry; response, % (test concentration not listed); 0.43% of 340,000 active; AID 504454;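 active means response above a set limit, near 3 SD of response in nonfluorescent compounds, cut at about 42% in these data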
# Target sequence (P07550 whole entry, looked up): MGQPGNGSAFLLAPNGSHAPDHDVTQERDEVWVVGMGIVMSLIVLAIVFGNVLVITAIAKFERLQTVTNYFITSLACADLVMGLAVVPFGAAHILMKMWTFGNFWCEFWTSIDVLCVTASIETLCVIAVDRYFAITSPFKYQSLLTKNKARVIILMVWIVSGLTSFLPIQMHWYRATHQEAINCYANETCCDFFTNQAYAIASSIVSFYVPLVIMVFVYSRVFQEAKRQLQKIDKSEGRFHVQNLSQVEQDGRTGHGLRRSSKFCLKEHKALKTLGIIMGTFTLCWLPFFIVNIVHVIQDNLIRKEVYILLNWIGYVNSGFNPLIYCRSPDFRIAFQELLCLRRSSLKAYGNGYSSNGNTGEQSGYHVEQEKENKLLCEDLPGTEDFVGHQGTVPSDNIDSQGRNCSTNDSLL
# Peg3 prom inh = reduces Peg3 promoter-driven luciferase expression in HeLa. HeLa PEG-Prom luciferase reporter, luminescence, overnight. 1.7% of 360,000 active. inhibition, % at 20 µM;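 active means inhibition of at least 50% at 20 µM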
# HIF-2a inh = HIF-2a inhibition | 786-0 RCC cells HIF-2a reporter, luciferase luminescence, overnight | 0.72% of 360,000 active | inhibition, % at 18.8 µM;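 active means inhibition of the luminescence signal of 40% or more relative to plate controls, in a single-dose primary screen at 18.75 µM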
# CF NFkB block = blocks PAF-induced NF-kB reporter in cystic fibrosis cells | KKLEB NF-kB-GFP reporter, GFP fluorescence overnight | 0.86% of 360,000 active | inhibition, % at 5 µM;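 active means at least 50% inhibition at 5 µM, scaled per plate between neutral and stimulator controls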;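 further: PAF is a Pseudomonas aeruginosa culture filtrate used as stimulus; plate controls were PAF-stimulated DMSO wells for no effect and unstimulated DMSO wells for full effect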
# MITF TRPM1 inh = inhibitors of MITF-driven TRPM1 promoter in melanoma cells; inhibition, % at 12.5 µM; SK-MEL-5 TRPM1 promoter luciferase, 24 h; 0.83% of 330,000 active;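 active means mean inhibition across replicates of 60% or more, whatever share of single replicates reaches that level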
# KKLEB tox = counter-screen for CF NF-kB inhibitors: cytotoxicity | KKLEB CF airway cells viability, ATPlite luminescence, overnight; active compounds read low; cells stimulated with P. aeruginosa culture filtrate | AID 602141 | activity change (cytotoxicity), % at 5 µM | 0.36% of 360,000 active;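 active means corrected activity change at or below -50% at 5 µM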
# Numbers without * were called inactive; u = inconclusive; x = no result shown.
SMILES,B2AR ag,Peg3 prom inh,HIF-2a inh,CF NFkB block,MITF TRPM1 inh,KKLEB tox
O=c1cccc(-c2cccc3ccccc23)o1,x,x,-45.9,x,x,x
CCOc1cc(CNCCc2ccc(S(N)(=O)=O)cc2)cc(Cl)c1OCc1ccccc1,30.7,6.4,-94.0,2.4,0.5,-3.7
CCC(=O)Nc1cccc(C(=O)/C=C/c2ccc(F)cc2)c1,4.8,99.8*,27.0,46.8,62.1*,0.3
COC(=O)C(C(=O)OC)c1ncccc1NS(=O)(=O)c1ccc(C)cc1,x,x,0.8,x,x,x
O=C(Nc1c2ccccc2nc2ccccc12)C(Cl)(Cl)Cl,36.9,96.4*,14.8,-84.7,11.2,8.3
O=C(Nc1ccccc1)c1cc(C2CCCN(C(=O)c3ccc4c(c3)CCO4)C2)on1 (stereo unspecified),x,-54.9,-109.7,15.6,x,-5.8
COc1ccccc1/C=C1/C(=O)N(c2ccccc2)N=C1C,14.1,6.3,44.7*,3.5,12.9,-12.3
O=S1(=O)C[C@@H](N2CCC[C@@H]2CO)[C@H](COCc2ccccc2)N1,x,-4.0,-9.5,-20.9,x,-18.5
O=S(=O)(c1ccccc1F)N1CCN(c2nc(-c3cccnc3)nc3ccccc23)CC1,12.2,36.9,-35.9,5.7,-6.0,-4.4
COc1cccc(Nc2nc(C(N)CCc3ccccc3)cs2)n1 (stereo unspecified),x,109.3*,9.8,41.3,x,-29.8
c1ccc(COc2ccccc2CNC23CC4CC(CC(C4)C2)C3)cc1,7.4,74.6*,13.0,19.2,6.8,-11.9
C[n+]1c2n(c3ccccc31)N=C(c1ccc(Cl)cc1)CS2,-5.0,16.9,15.3,-13.0,60.6*,-4.5
Cc1ccc2nc(Cl)c3cc(C(=O)N(CCN(C)C)Cc4ccco4)sc3c2c1,15.7,93.1*,-15.2,14.5,-5.5,-31.6
C=CCC[C@H](Cc1ccc(F)cc1)C(=O)OC[C@H](Cc1c[nH]c2ccccc12)NC(=O)[C@@H](CC=C)CC(=O)N[C@@H](CO)Cc1ccccc1,3.2,35.0,-2.1,40.0,75.0*,-34.9
CC1(c2ccccc2)CC(C)(C)N2C(=O)/C(=C3\SC(=S)NC3=O)c3cccc1c32 (stereo unspecified),-4.6,36.8,8.8,61.1*,12.0,-24.6
CCOc1ccc(/C=C2/SC(=O)NC2=S)cc1,10.8,-108.4,-142.0,-3.4,-10.8,-19.2
COC(=O)C[C@H]1CC[C@H](NC(=O)Nc2ccccc2F)[C@@H](CO)O1,x,x,1.2,x,x,x
O=C(C1=C(c2ccccc2)C(=O)c2ccccc2C1=O)c1ccccc1,23.6,92.1*,-28.8,75.9*,64.3*,-18.9
COc1ccc(/C=C/c2ccc3cccc(O)c3n2)c(OC)c1OC,20.5,85.8*,-187.0,-26.8,-19.1,-15.3
COCCNC(=O)C1(C)Cc2c(-c3cccc(NC(C)=O)c3)ccnc2O1 (stereo unspecified),x,13.8,11.1,5.7,x,-15.6
COc1ccc(C[C@H]2CN3C(=NC[C@@H]3Cc3ccccc3)N2CCNC(=O)CCC2CCCCC2)cc1,28.4,98.8*,5.1,20.6,97.8*,2.3
COc1ccc(NC(=O)c2cc(-c3sc(NC(=O)c4ccccc4)nc3C)n(CCO)n2)cc1,x,x,-13.4,x,x,x
Cc1ccc(-c2nn3c(C)nnc3c3ccccc23)cc1S(=O)(=O)NCCO,3.0,3.0,-6.6,-60.2,-6.0,6.1
CCN(CC)CCCC(C)Nc1nccc2c(Cl)cccc12 (stereo unspecified),13.6,17.0,5.0,-13.2,-13.1,-9.1
O=c1cc(-c2ccc(O)c(O)c2)oc2c1ccc1ccccc12,5.0,16.7,-31.8,-108.5,-33.4,-14.8
SMILES,B2AR ag,Peg3 prom inh,HIF-2a inh,CF NFkB block,MITF TRPM1 inh,KKLEB tox
COc1cccc(Nc2nc(C(N)Cc3ccc(C(F)(F)F)cc3)cs2)n1 (stereo unspecified),x,99.5*,12.9,4.6,x,-11.7
CCn1c(CCl)nc2cc(S(=O)(=O)N3CCOCC3)ccc21,x,71.4*,12.8,8.5,x,1.3
O=C(Nc1cccc(-c2nc3ccccc3[nH]2)c1)c1cccc(NC(=O)c2ccco2)c1,27.8,104.4*,-51.4,37.8,87.4*,-59.1*
CN1CCCC1(C)C(=O)NCc1ccc(F)cc1Cl (stereo unspecified),x,2.0,-1.3,6.4,x,-7.0
CCOc1ccc(C2Nc3ccc4ccccc4c3-c3c2c(=O)oc2ccccc32)cc1 (stereo unspecified),14.4,46.8,-9.9,13.2,28.9,-25.2
Cc1cc(Cl)n2c(nc3ccccc32)c1C#N,98.7*,103.4*,-24.1,64.5*,81.3*,-31.2
O=C(N/N=C/c1ccc([N+](=O)[O-])o1)c1cc2c(ccc3ccccc32)o1,16.8,54.5*,-7.2,-18.1,u,-12.0
Cc1ccc(CS/C(Nc2ccccc2C)=C(\C#N)C(=O)NCc2ccco2)c(C)c1,10.7,50.9*,22.6,-3.7,-4.6,-14.4
COCCn1c(-c2ccc(SC)cc2)nc2c1c(=O)[nH]c(=O)n2CC(C)C,-17.8,-60.3,-16.9,9.5,-38.1,-0.1
Cc1csc(-c2cc(C(=O)NCc3ccc(F)cc3)n[nH]2)c1,x,-41.6,-34.5,-13.1,x,3.7
CC1=C(C(=O)N(C)C)CC(CC(=O)NC(c2ccccc2)c2ccccc2)C(=O)N1Cc1ccc(F)cc1 (stereo unspecified),x,-0.4,-7.1,-9.0,x,-7.7
COC(=O)[C@@H]1C[C@]2(OC(=O)c3ccccc3)C=CC(=O)C[C@@H]2N1C(=O)OCc1ccccc1,9.6,72.2*,90.7*,50.1*,u,-23.3
Cc1ccc(C)c(NC(=O)/C(C#N)=C/c2cn(CC(=O)NCc3ccco3)c3ccccc23)c1,-8.6,51.1*,4.5,28.2,56.6,-45.1
Cc1cccc(C)c1NC(=O)C1(C)CSCC(=O)N1CCc1ccc(O)cc1 (stereo unspecified),x,x,3.4,x,x,x
COC(=O)c1sc(NC(=O)c2cc3c(s2)CCCC3)nc1C,-1.9,-172.8,-134.4,-23.4,-72.7,-0.2
CC1(C)CN(CCc2ccccc2)C(=O)[C@H]1CC(=O)Nc1ccccc1,x,4.3,13.5,-11.8,x,-2.3
Cc1c(CCCl)c(Cl)n2c(nc3ccccc32)c1C#N,57.1*,101.0*,83.7*,77.5*,97.4*,-84.8*
Cn1nnnc1SCc1nc2scc(-c3ccccc3)c2c(=O)[nH]1,0.0,2.5,-41.8,-6.1,-0.9,-5.3
Cc1ccc(/C=C/c2nc3ccccc3c(=O)[nH]2)cc1,-7.8,2.9,-217.0,-3.0,21.9,-68.7*
CCCc1ncc(CN2CCCC(C(=O)Nc3ccc(-c4cccc(OC)c4)cc3)C2)cn1 (stereo unspecified),12.8,-18.2,-37.0,-6.8,0.2,-12.2
